Reference: PMC7862700, “An all-to-all approach to the identification of sequence-specific readers for epigenetic DNA modifications on cytosine”

Columns and labels:
Experiment in all cases: DAPPL (digital affinity profiling via proximity ligation, sequencing); 10 mM Tris-HCl pH 7.5, 50 mM NaCl, 1 mM DTT, 4% glycerol, room temperature, 30 min; GST-TFs on glutathione beads, 16-mer random dsDNA library, 0.1% formaldehyde crosslink after washing; high values mean tight binding
[1] = target: T1, FEV (Homo sapiens, UniProt Q99581 1-238); details: protein: recombinant; tags: N-terminal GST; dsDNA, one strand shown
T1 sequence: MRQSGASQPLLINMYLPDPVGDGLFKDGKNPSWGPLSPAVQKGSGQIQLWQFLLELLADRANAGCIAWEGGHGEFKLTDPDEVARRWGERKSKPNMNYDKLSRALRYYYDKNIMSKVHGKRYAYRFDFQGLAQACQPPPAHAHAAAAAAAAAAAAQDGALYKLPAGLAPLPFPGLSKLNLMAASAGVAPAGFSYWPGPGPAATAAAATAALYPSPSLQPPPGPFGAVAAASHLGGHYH
Outline: (§1)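 Each value of binding signal is a hexamer's read frequency for a factor divided by the same hexamer's frequency in the tag-only sample. Barcoded, bead-captured GST fusions of human transcription factors made in yeast were pooled with that sample and incubated with 200 nmole of a random double-stranded 16-mer DNA library in Tris/NaCl/DTT/glycerol buffer at room temperature for 30 min. Washing, 0.1% formaldehyde crosslinking, proximity ligation, PCR and Illumina NextSeq500 sequencing followed.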

[2] = target: ETV5 (Homo sapiens, UniProt P41161 1-510); details: protein: recombinant; tags: N-terminal GST; dsDNA, one strand shown
Outline: as §1

[3] = target: HSF1 (Homo sapiens, UniProt Q00613 1-529); details: protein: recombinant; tags: N-terminal GST; chain copies: 3; dsDNA, one strand shown
Outline: as §1

[4] = target: T2, SPIC (Homo sapiens, UniProt Q8N5J4 1-248); details: protein: recombinant; tags: N-terminal GST; dsDNA, one strand shown
T2 sequence: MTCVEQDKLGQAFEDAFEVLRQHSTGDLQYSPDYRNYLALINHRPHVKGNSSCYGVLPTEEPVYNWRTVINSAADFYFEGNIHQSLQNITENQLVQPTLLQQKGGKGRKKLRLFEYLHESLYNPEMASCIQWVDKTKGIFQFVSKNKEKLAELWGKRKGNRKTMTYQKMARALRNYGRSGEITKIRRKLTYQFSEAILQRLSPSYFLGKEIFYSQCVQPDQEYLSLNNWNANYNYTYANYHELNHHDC
Outline: as §1

[5] = target: ELF4 (Homo sapiens, UniProt Q99607 1-663); details: protein: recombinant; tags: N-terminal GST; dsDNA, one strand shown
Outline: as §1

[6] = target: T3, ELK4 (Homo sapiens, UniProt P28324-2 1-405); details: protein: recombinant; tags: N-terminal GST; dsDNA, one strand shown
T3 sequence: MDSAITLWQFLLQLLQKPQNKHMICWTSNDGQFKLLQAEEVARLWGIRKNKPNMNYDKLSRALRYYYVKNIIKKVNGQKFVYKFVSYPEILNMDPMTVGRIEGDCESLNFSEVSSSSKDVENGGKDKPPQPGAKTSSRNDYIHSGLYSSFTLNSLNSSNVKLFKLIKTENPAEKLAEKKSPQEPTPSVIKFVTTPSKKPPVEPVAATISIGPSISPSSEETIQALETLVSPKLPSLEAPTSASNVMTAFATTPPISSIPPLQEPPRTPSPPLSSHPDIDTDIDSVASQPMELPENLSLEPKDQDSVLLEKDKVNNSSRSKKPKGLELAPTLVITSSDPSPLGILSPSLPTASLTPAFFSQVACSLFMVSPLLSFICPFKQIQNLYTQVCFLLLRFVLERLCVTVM
Outline: as §1

[7] = target: T4, ETV2 (Homo sapiens, UniProt O00321 1-342); details: protein: recombinant; tags: N-terminal GST; dsDNA, one strand shown
T4 sequence: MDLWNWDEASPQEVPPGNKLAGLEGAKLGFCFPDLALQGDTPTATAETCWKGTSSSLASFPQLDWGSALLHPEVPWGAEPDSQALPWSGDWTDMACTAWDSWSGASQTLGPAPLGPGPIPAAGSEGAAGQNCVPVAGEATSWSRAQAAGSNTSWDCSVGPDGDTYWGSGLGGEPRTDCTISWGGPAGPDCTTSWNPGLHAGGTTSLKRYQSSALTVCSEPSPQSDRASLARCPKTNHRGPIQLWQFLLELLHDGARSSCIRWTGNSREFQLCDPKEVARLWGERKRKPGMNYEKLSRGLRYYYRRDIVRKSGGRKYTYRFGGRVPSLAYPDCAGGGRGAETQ
Outline: as §1

[8] = target: T5, ELF3 (Homo sapiens, UniProt P78545 1-371); details: protein: recombinant; tags: N-terminal GST; dsDNA, one strand shown
T5 sequence: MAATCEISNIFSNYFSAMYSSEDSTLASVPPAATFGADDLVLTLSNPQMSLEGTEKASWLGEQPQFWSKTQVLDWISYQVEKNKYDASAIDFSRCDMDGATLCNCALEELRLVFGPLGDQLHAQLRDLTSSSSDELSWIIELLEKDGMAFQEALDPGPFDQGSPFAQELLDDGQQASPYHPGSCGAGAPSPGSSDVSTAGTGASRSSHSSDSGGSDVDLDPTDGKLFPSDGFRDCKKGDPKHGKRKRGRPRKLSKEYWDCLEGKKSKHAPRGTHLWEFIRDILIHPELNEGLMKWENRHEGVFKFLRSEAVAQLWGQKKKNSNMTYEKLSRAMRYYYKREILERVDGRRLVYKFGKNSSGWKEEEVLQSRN
Outline: as §1

[9] = target: CRX (Homo sapiens, UniProt O43186 1-299); details: protein: recombinant; tags: N-terminal GST; dsDNA, one strand shown
Outline: as §1

[10] = target: ETV1 (Homo sapiens, UniProt P50549 1-477); details: protein: recombinant; tags: N-terminal GST; dsDNA, one strand shown
Outline: as §1

Sequence of HSF1 (Q00613 whole entry): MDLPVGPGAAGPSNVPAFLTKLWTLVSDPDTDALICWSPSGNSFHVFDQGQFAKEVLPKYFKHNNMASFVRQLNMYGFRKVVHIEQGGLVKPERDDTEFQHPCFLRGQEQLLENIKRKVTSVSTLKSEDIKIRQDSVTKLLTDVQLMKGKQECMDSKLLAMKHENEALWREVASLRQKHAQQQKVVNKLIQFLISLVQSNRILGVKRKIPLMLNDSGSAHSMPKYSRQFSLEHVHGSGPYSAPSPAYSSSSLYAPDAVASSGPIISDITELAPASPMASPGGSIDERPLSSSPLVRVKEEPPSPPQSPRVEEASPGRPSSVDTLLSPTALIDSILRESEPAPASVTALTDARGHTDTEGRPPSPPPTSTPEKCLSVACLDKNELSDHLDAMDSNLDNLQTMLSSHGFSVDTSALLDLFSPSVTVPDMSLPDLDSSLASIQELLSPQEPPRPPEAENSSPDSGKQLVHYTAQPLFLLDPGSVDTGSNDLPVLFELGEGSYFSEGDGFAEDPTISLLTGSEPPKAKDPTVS
Sequence of ETV5 (P41161 whole entry): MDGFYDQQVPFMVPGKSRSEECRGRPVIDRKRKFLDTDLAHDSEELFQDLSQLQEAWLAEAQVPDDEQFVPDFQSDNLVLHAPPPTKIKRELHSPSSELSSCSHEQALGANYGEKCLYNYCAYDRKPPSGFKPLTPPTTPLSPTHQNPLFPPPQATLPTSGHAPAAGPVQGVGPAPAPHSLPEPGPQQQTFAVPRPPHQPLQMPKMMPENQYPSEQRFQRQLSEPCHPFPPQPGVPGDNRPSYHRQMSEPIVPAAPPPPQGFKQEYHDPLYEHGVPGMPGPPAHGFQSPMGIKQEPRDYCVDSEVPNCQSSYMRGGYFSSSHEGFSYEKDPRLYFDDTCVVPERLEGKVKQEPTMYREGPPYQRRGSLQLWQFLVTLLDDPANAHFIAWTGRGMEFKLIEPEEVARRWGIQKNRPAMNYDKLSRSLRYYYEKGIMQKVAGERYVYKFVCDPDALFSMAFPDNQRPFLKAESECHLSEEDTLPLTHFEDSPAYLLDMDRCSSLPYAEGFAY
Sequence of CRX (O43186 whole entry): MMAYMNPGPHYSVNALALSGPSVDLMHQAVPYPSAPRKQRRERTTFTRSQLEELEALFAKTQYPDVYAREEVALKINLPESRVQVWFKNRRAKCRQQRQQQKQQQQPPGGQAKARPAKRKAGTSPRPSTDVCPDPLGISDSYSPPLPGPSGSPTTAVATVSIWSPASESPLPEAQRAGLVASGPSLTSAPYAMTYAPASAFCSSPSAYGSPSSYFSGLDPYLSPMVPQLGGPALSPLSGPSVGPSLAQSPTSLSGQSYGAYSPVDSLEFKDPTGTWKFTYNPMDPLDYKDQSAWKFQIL
Sequence of ETV1 (P50549 whole entry): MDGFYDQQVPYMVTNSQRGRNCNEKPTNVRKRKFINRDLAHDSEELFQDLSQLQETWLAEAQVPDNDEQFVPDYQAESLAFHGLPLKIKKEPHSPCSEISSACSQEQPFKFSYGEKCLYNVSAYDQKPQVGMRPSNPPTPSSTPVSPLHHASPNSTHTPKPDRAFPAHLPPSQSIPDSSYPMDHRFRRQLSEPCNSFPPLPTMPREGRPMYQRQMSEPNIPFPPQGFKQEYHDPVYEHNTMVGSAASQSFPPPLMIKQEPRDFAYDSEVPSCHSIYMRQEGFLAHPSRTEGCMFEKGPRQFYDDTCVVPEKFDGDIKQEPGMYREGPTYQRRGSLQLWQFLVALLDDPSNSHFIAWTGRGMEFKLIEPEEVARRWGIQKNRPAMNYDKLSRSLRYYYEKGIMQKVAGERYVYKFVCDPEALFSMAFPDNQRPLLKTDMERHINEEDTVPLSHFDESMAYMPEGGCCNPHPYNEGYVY
Sequence of ELF4 (Q99607 whole entry): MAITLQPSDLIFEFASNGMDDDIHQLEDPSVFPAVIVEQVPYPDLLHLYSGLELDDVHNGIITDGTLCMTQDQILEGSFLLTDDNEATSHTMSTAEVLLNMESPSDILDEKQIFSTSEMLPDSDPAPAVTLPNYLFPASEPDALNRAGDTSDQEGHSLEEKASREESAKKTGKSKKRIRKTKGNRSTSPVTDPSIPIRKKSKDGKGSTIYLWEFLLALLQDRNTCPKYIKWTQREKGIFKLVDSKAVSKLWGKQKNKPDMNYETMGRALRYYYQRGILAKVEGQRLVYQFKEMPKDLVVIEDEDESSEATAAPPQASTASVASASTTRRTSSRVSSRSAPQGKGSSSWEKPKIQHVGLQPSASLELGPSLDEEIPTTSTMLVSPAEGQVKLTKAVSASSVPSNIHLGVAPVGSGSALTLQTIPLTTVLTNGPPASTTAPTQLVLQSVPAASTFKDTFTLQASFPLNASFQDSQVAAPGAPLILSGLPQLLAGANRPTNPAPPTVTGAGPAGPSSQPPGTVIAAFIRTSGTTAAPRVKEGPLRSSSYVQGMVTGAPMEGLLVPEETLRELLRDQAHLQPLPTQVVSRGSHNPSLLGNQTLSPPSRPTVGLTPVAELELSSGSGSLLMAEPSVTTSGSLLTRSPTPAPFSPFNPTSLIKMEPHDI

Sequence | binding signal [1] | binding signal [2] | binding signal [3] | binding signal [4] | binding signal [5] | binding signal [6] | binding signal [7] | binding signal [8] | binding signal [9] | binding signal [10]
TGTATG | 1.21 fold enrichment (6-mer frequency, TF over GST control) | 1.28 fold enrichment (6-mer frequency, TF over GST control) | 1.06 fold enrichment (6-mer frequency, TF over GST control) | 1.09 fold enrichment (6-mer frequency, TF over GST control) | 1.22 fold enrichment (6-mer frequency, TF over GST control) | 1.34 fold enrichment (6-mer frequency, TF over GST control) | 1.18 fold enrichment (6-mer frequency, TF over GST control) | 1.19 fold enrichment (6-mer frequency, TF over GST control) | 1.04 fold enrichment (6-mer frequency, TF over GST control) | 1.27 fold enrichment (6-mer frequency, TF over GST control)
TAATCA | 1.13 fold enrichment (6-mer frequency, TF over GST control) | 1.18 fold enrichment (6-mer frequency, TF over GST control) | 1.64 fold enrichment (6-mer frequency, TF over GST control) | 1.26 fold enrichment (6-mer frequency, TF over GST control) | 1.11 fold enrichment (6-mer frequency, TF over GST control) | 1.32 fold enrichment (6-mer frequency, TF over GST control) | 1.27 fold enrichment (6-mer frequency, TF over GST control) | 1.18 fold enrichment (6-mer frequency, TF over GST control) | 2.51 fold enrichment (6-mer frequency, TF over GST control) | 1.14 fold enrichment (6-mer frequency, TF over GST control)
TATATT | 1.39 fold enrichment (6-mer frequency, TF over GST control) | 1.43 fold enrichment (6-mer frequency, TF over GST control) | 1.58 fold enrichment (6-mer frequency, TF over GST control) | 1.56 fold enrichment (6-mer frequency, TF over GST control) | 1.32 fold enrichment (6-mer frequency, TF over GST control) | 1.65 fold enrichment (6-mer frequency, TF over GST control) | 1.41 fold enrichment (6-mer frequency, TF over GST control) | 1.58 fold enrichment (6-mer frequency, TF over GST control) | 1.93 fold enrichment (6-mer frequency, TF over GST control) | 1.44 fold enrichment (6-mer frequency, TF over GST control)
TTTCGA | 1.48 fold enrichment (6-mer frequency, TF over GST control) | 1.54 fold enrichment (6-mer frequency, TF over GST control) | 2.5 fold enrichment (6-mer frequency, TF over GST control) | 1.18 fold enrichment (6-mer frequency, TF over GST control) | 1.57 fold enrichment (6-mer frequency, TF over GST control) | 1.5 fold enrichment (6-mer frequency, TF over GST control) | 1.32 fold enrichment (6-mer frequency, TF over GST control) | 1.39 fold enrichment (6-mer frequency, TF over GST control) | 1.86 fold enrichment (6-mer frequency, TF over GST control) | 1.5 fold enrichment (6-mer frequency, TF over GST control)
AACTTT | 1.18 fold enrichment (6-mer frequency, TF over GST control) | 1.19 fold enrichment (6-mer frequency, TF over GST control) | 1.68 fold enrichment (6-mer frequency, TF over GST control) | 1.45 fold enrichment (6-mer frequency, TF over GST control) | 1.19 fold enrichment (6-mer frequency, TF over GST control) | 1.32 fold enrichment (6-mer frequency, TF over GST control) | 1.3 fold enrichment (6-mer frequency, TF over GST control) | 1.33 fold enrichment (6-mer frequency, TF over GST control) | 1.27 fold enrichment (6-mer frequency, TF over GST control) | 1.23 fold enrichment (6-mer frequency, TF over GST control)
TACTTG | 1.22 fold enrichment (6-mer frequency, TF over GST control) | 1.26 fold enrichment (6-mer frequency, TF over GST control) | 1.26 fold enrichment (6-mer frequency, TF over GST control) | 1.35 fold enrichment (6-mer frequency, TF over GST control) | 1.39 fold enrichment (6-mer frequency, TF over GST control) | 1.38 fold enrichment (6-mer frequency, TF over GST control) | 1.46 fold enrichment (6-mer frequency, TF over GST control) | 1.54 fold enrichment (6-mer frequency, TF over GST control) | 1.5 fold enrichment (6-mer frequency, TF over GST control) | 1.54 fold enrichment (6-mer frequency, TF over GST control)
TCCTAT | 1.41 fold enrichment (6-mer frequency, TF over GST control) | 1.47 fold enrichment (6-mer frequency, TF over GST control) | 1.41 fold enrichment (6-mer frequency, TF over GST control) | 1.68 fold enrichment (6-mer frequency, TF over GST control) | 1.46 fold enrichment (6-mer frequency, TF over GST control) | 1.49 fold enrichment (6-mer frequency, TF over GST control) | 1.56 fold enrichment (6-mer frequency, TF over GST control) | 1.74 fold enrichment (6-mer frequency, TF over GST control) | 1.68 fold enrichment (6-mer frequency, TF over GST control) | 1.57 fold enrichment (6-mer frequency, TF over GST control)
